Experimental data reported in PubChem BioAssay AID1159580 (chemical genetic matrix, 2015).
Among all 5,500 compounds or so, about 2,000 (36%) were called active. Not shown: some 18% with an inconclusive outcome. Rule as the data show it: active = normalized growth mostly below about 0.91 (no sharp cut-off); inconclusive = no clear call, values can overlap the other calls; inactive = mostly above about 0.92. The list shows a part of the results.

Experiment: chemical genetic growth profiling, strain panel (AID 1159580);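 also: tested at 20 µM; growth read once vehicle control cultures reached saturation at 30 °C; 1 = growth at the plate median or of vehicle wells; lower values mean less growth of the strain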
Details: growth OD

Measured: normalized growth

CCNc1nc(Cl)nc(NCC)n1
inactive: S. cerevisiae deletion strains, locus YJR043C, strain POL32, active compounds read low 0.939 | S. cerevisiae deletion strains, locus YJR075W, strain HOC1, active compounds read low 0.998 | S. cerevisiae deletion strains, locus YKL009W, strain mrt4, active compounds read low 1.01 | S. cerevisiae deletion strains, locus YKL068W, active compounds read low 0.995 | S. cerevisiae deletion strains, locus YKL085W, strain MDH1 (second series), active compounds read low 1 | S. cerevisiae deletion strains, locus YKL085W, strain MDH1, active compounds read low 1 | S. cerevisiae deletion strains, locus YKL160W, strain elf1, active compounds read low 1 | S. cerevisiae deletion strains, locus YKL190W, strain CNB1, active compounds read low 1 | S. cerevisiae deletion strains, locus YKR001C, strain vps1, active compounds read low 1.02 | S. cerevisiae deletion strains, locus YKR026C, strain gcn3, active compounds read low 0.985 | S. cerevisiae deletion strains, locus YKR091W, strain srl3, active compounds read low 0.996 | S. cerevisiae deletion strains, locus YLL001W, strain dnm1, active compounds read low 1 | S. cerevisiae deletion strains, locus YLL026W, active compounds read low 0.981 | S. cerevisiae deletion strains, locus YLL041C, strain sdh2, active compounds read low 0.992 | S. cerevisiae deletion strains, locus YLR027C, strain aat2, active compounds read low 0.977 | S. cerevisiae deletion strains, locus YLR039C, strain RIC1, active compounds read low 1 | S. cerevisiae deletion strains, locus YLR058C, strain SHM2, active compounds read low 0.999 | S. cerevisiae deletion strains, locus YLR102C, strain apc9, active compounds read low 1.01 | S. cerevisiae deletion strains, locus YLR221C, strain rsa3, active compounds read low 0.987 | S. cerevisiae deletion strains, locus YLR258W, strain gsy2, active compounds read low 0.989 | S. cerevisiae deletion strains, locus YLR262C, strain YPT6 (second series), active compounds read low 0.992 | S. cerevisiae deletion strains, locus YLR262C, strain YPT6, active compounds read low 0.997 | S. cerevisiae deletion strains, locus YLR268W, strain sec22, active compounds read low 1 | S. cerevisiae deletion strains, locus YLR320W, strain mms22, active compounds read low 0.986 | S. cerevisiae deletion strains, locus YLR330W, strain CHS5, active compounds read low 0.994 | S. cerevisiae deletion strains, locus YLR342W, strain FKS1 (second series), active compounds read low 0.995 | S. cerevisiae deletion strains, locus YLR342W, strain FKS1, active compounds read low 0.991 | S. cerevisiae deletion strains, locus YLR357W, strain rsc2, active compounds read low 0.953 | S. cerevisiae deletion strains, locus YLR370C, strain arc18, active compounds read low 1.02 | S. cerevisiae deletion strains, locus YLR371W, strain rom2, active compounds read low 1 | S. cerevisiae deletion strains, locus YLR384C, strain iki3, active compounds read low 0.976 | S. cerevisiae deletion strains, locus YLR418C, strain cdc73, active compounds read low 0.985 | S. cerevisiae deletion strains, locus YML016C, strain PPZ1, active compounds read low 1 | S. cerevisiae deletion strains, locus YML032C, strain rad52, active compounds read low 1.01 | S. cerevisiae deletion strains, locus YML120C, strain ndi1, active compounds read low 1.03 | S. cerevisiae deletion strains, locus YML124C, strain tub3, active compounds read low 1.01 | S. cerevisiae deletion strains, locus YMR058W, strain fet3, active compounds read low 0.999 | S. cerevisiae deletion strains, locus YMR078C, strain ctf18, active compounds read low 1.01 | S. cerevisiae deletion strains, locus YMR125W, strain sto1, active compounds read low 0.99 | S. cerevisiae deletion strains, locus YMR129W, active compounds read low 0.997 | S. cerevisiae deletion strains, locus YMR205C, strain PFK2, active compounds read low 0.997 | S. cerevisiae deletion strains, locus YMR223W, strain ubp8, active compounds read low 1.01 | S. cerevisiae deletion strains, locus YMR231W, strain pep5, active compounds read low 0.995 | S. cerevisiae deletion strains, locus YMR263W, strain SAP30, active compounds read low 1.01 | S. cerevisiae deletion strains, locus YMR307W, strain GAS1, active compounds read low 1.06 | S. cerevisiae deletion strains, locus YNL067W, strain RPL9B, active compounds read low 0.988 | S. cerevisiae deletion strains, locus YNL071W, strain lat1, active compounds read low 0.998 | S. cerevisiae deletion strains, locus YNL128W, strain TEP1, active compounds read low 0.997 | S. cerevisiae deletion strains, locus YNL153C, strain GIM3, active compounds read low 0.985 | S. cerevisiae deletion strains, locus YNL209W, strain ssb2, active compounds read low 0.992 | S. cerevisiae deletion strains, locus YNL233W, strain BNI4, active compounds read low 1.01 | S. cerevisiae deletion strains, locus YNL248C, strain rpa49, active compounds read low 0.989 | S. cerevisiae deletion strains, locus YNL250W, strain rad50, active compounds read low 1.01 | S. cerevisiae deletion strains, locus YNL271C, strain bni1, active compounds read low 1.01 | S. cerevisiae deletion strains, locus YNL298W, strain CLA4, active compounds read low 1.02 | S. cerevisiae deletion strains, locus YNL307C, strain MCK1, active compounds read low 1.01 | S. cerevisiae deletion strains, locus YNL322C, strain KRE1 (second series), active compounds read low 0.997 | S. cerevisiae deletion strains, locus YNL322C, strain KRE1, active compounds read low 0.996 | S. cerevisiae deletion strains, locus YNR049C, strain mso1, active compounds read low 0.988 | S. cerevisiae deletion strains, locus YNR052C, strain pop2, active compounds read low 1.02 | S. cerevisiae deletion strains, locus YOL006C, strain TOP1, active compounds read low 1.04 | S. cerevisiae deletion strains, locus YOL012C, strain htz1 1.15 | S. cerevisiae deletion strains, locus YOL147C, strain pex11, active compounds read low 1.01 | S. cerevisiae deletion strains, locus YOR001W, strain rrp6, active compounds read low 0.982 | S. cerevisiae deletion strains, locus YOR061W, strain CKA2, active compounds read low 0.994 | S. cerevisiae deletion strains, locus YOR069W, strain VPS5, active compounds read low 1 | S. cerevisiae deletion strains, locus YOR070C, strain gyp1, active compounds read low 0.983 | S. cerevisiae deletion strains, locus YOR080W, strain dia2, active compounds read low 0.998 | S. cerevisiae deletion strains, locus YOR083W, strain WHI5, active compounds read low 1.01 | S. cerevisiae deletion strains, locus YOR106W, strain vam3, active compounds read low 1.01 | S. cerevisiae deletion strains, locus YOR136W, strain idh2, active compounds read low 1 | S. cerevisiae deletion strains, locus YOR144C, strain elg1, active compounds read low 1 | S. cerevisiae deletion strains, locus YOR184W, strain ser1, active compounds read low 1.02 | S. cerevisiae deletion strains, locus YOR265W, strain rbl2, active compounds read low 0.979 | S. cerevisiae deletion strains, locus YOR270C, strain vph1, active compounds read low 1.02 | S. cerevisiae deletion strains, locus YOR290C, strain snf2, active compounds read low 1.02 | S. cerevisiae deletion strains, locus YOR316C, strain cot1, active compounds read low 1 | S. cerevisiae deletion strains, locus YPL051W, strain arl3, active compounds read low 0.987 | S. cerevisiae deletion strains, locus YPL055C, strain LGE1, active compounds read low 0.992 | S. cerevisiae deletion strains, locus YPL078C, strain atp4, active compounds read low 1.03 | S. cerevisiae deletion strains, locus YPL106C, strain sse1, active compounds read low 0.987 | S. cerevisiae deletion strains, locus YPL240C, strain hsp82, active compounds read low 0.999 | S. cerevisiae deletion strains, locus YPL241C, strain CIN2, active compounds read low 0.995 | S. cerevisiae deletion strains, locus YPR119W, strain clb2, active compounds read low 0.998 | S. cerevisiae deletion strains, locus YPR141C, strain kar3, active compounds read low 1 | S. cerevisiae deletion strains, locus YPR163C, strain tif3, active compounds read low 1 | S. cerevisiae deletion strains, locus YPR167C, strain met16, active compounds read low 0.996 | S. cerevisiae deletion strains, strain wtn01, active compounds read low 1.01 | S. cerevisiae strains, strain wild type, active compounds read low 0.997
